Measurements reported in PubChem BioAssay (Tox21).
Inconclusive results are not listed. A call without a number means that no potency is given here. Calls of active or inactive are those of the source. Calls come from the whole dose curve.

Assay: qHTS assay for small molecules that induce genotoxicity in human embryonic kidney cells expressing luciferase-tagged ATAD5 - cell viability (AID 651634); note: nearly all actives have a fitted effect of over 25% in size
Conditions: HEK293T ATAD5-luc cells viability, CellTiter-Fluor, 15.5 h; series mostly up to 83.3 µM
Method in brief: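 Quantitative high-throughput format. HEK293T cells expressing ATAD5 fused to luciferase were plated at 2,000 cells/well and treated 15.5 hr with compound versus DMSO. Viability was determined by fluorescent live-cell protease substrate, 30 min at 37C.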
Potency is the fitted concentration of half-maximal effect.

Structure (SMILES)	Potency
CC[C@H](NC(=O)c1cc(F)ccc1NS(=O)(=O)c1cccc2cccnc12)c1ccccc1	inactive
COCc1c(C(C)C)nc(C(C)C)c(/C=C/[C@@H](O)C[C@@H](O)CC(=O)O)c1-c1ccc(F)cc1	inactive
COc1cc2c(N3CCN(C(=O)Nc4ccc(OC(C)C)cc4)CC3)ncnc2cc1OCCCN1CCCCC1	29.8 µM (active)
CC(Cl)C(Cl)Cl (centres undefined)	inactive
NC(=O)Cn1c(=O)cc(CCN2CCN(c3nccc4sccc34)CC2)c2ccc(F)cc21	inactive
CCCC1C(CC)=CC(CC)=CN1c1ccccc1 (centres undefined)	inactive
CC(C)(O)c1ccccc1CC[C@@H](SCC1(CC(=O)O)CC1)c1cccc(/C=C/c2ccc3ccc(Cl)cc3n2)c1	inactive
CC(C)CCCCCOC(=O)CCCCC(=O)OCCCCCC(C)C	inactive
CC(=O)[C@H]1CC[C@H]2[C@@H]3C=CC4=CC(=O)CC[C@@]4(C)[C@@H]3CC[C@]12C	inactive
